# Screening data: PubChem, National Center for Advancing Translational Sciences (NCATS)
# Compounds with a hit are over-represented: about 1.6% of the library has one in this group of screens.
# gsp antagonist: qHTS for Antagonists of gsp, the Etiologic Mutation Responsible for Fibrous Dysplasia/McCune-Albright Syndrome: qHTS; Potency, µM (titrated, usually from 76.9 µM), for inactives: top-dose activity change, negative = inhibition, usual class: inhibitors; actives 0.4% (n = 340,000); gsp-mutant cells, cAMP HTRF, 30 min; calls by dose curve; cell line not stated here;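 further: intracellular cAMP measured with PDE inhibitor Ro 20-1724 present during compound exposure; potency means the concentration at half of the fitted maximal effect; on the % scale 0 is the no-effect control and ±100 the full control effect; nearly all actives have a fitted effect of over 65% in size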
#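 Cells in G418 medium, seeded 16-24 h, 37C; buffer exchange to DPBS + 1 mM CaCl2, 0.5 mM MgCl2, 0.05% BSA; cpds in DMSO + […] (300 uM stock), 30 min 37C; HTRF cAMP detection.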
# GRP78 ERSR act: qHTS for Inducers of the Endoplasmic Reticulum Stress Response (ERSR) in Human Glioma: qHTS; U87-MG GRP78 promoter luciferase reporter, 16 h; Potency, µM, for the others: at the highest dose activation, hits mostly activators; actives 0.02% (n = 420,000); AID 602332, 2012; active means well fitted activation curve with a large enough effect; inconclusive means small, poorly fitted or top-dose-only effect; inactive means no such curve, though single readings can be large or run the other way; further: potency means the concentration at half of the fitted maximal effect; series mostly up to about 76 µM; % of control where 0% means no effect; nearly all actives have a fitted effect of over 35% in size
#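 Stably transfected U87-MG human glioma cells carrying a GRP78-based luminescent sensor were seeded at 1000 cells/well, pin-dosed with compounds and incubated 16 h. Luciferase reagent was then added, and end-point luminescence was read after 10 min at room temperature.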
# gsp ag: qHTS for Agonist of gsp, the Etiologic Mutation Responsible for Fibrous Dysplasia/McCune-Albright Syndrome: qHTS; gsp mutant cells, cAMP HTRF, 30 min; Potency, µM (doses to about 76.9 µM), without a hit: at the highest dose activation (cAMP increase), actives largely listed as activators; actives 0.13% (n = 340,000); AID 624287, 2012; active means well fitted activation curve with a large enough effect; inconclusive means small, poorly fitted or top-dose-only effect, or another doubt; inactive means no such curve, though single readings can be large or run the other way; cell line not stated here;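 further: phosphodiesterase inhibitor Ro 20-1724 added with compounds to block cAMP breakdown; potency means the concentration at half of the fitted maximal effect; nearly all actives have a fitted effect of over 60% in size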
#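 Cells stably selected in G418 were plated at 2000/well, grown 16-24 hr, then given compounds in DMSO with the PDE inhibitor […] (300 uM solution added) for 30 min at 37C; cAMP was read by HTRF.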
# KCNH2 WT inh: qHTS for Inhibitors of KCHN2 3.1: Wildtype qHTS; AID 720551, 2013; U2OS, BacMam KCNH2, thallium flux FluxOr; active compounds read low; Voltage-gated inwardly rectifying potassium channel KCNH2 (Homo sapiens), Q12809; activity change, % at 1.84 µM; actives 0.37% (n = 340,000);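 active means maximum activity change below -70%; inconclusive means maximum activity change between -70% and -50%; inactive means maximum activity change above -50%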; further: on the % scale 0 is the no-effect control and ±100 the full control effect
# Target sequence (Q12809 whole entry, looked up): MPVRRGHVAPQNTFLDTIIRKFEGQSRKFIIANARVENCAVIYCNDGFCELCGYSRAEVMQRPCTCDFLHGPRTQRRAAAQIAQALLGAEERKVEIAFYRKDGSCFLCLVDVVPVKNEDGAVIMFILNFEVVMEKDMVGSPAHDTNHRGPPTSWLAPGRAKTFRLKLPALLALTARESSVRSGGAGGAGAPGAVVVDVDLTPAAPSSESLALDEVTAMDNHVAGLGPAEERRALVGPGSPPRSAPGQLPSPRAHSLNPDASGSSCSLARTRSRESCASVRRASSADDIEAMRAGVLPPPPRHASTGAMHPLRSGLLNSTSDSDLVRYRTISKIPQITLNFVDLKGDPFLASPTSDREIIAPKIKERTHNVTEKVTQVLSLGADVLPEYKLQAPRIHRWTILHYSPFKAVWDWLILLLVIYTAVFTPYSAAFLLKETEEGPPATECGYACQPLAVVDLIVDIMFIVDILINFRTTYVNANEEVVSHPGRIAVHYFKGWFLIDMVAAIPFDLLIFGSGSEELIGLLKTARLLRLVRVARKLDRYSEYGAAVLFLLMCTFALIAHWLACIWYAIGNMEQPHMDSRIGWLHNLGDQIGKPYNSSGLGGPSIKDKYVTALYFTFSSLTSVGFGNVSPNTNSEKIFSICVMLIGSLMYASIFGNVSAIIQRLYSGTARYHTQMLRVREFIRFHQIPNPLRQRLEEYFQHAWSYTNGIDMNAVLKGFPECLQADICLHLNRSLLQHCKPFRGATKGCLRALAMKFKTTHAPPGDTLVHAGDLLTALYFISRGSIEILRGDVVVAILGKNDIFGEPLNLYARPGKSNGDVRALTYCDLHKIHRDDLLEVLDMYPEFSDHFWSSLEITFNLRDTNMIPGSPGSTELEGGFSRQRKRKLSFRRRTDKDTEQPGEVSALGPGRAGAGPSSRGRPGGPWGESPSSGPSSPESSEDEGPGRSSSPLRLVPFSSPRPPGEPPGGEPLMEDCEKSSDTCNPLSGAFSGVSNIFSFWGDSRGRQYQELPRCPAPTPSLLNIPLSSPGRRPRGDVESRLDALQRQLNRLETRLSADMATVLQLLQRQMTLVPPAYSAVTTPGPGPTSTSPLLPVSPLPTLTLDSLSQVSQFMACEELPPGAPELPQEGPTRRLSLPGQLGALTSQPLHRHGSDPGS
#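 U2OS cells were transduced with wild-type KCNH2 virus (2.03 x 10^8 / mL) for 4 h at room temperature, then cultured overnight at 37 C. Thallium flux was read with FluxOr dye. Rate constants were normalized to DMSO controls.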
# KCNH2 3.1 block: qHTS for Inhibitors of KCHN2 3.1: Mutant qHTS | U2OS KCNH2 3.1, thallium flux FluxOr; active compounds read low | actives 0.95% (n = 340,000) | activity change, % (tested at about 1.8 µM) | Potassium voltage-gated channel subfamily H member 2, brain isoform KCNH2 3.1 (human) | AID 720553, 2013;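 active means maximum activity change below -70%; inconclusive means maximum activity change from -70% to -50%; inactive means maximum activity change above -50%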;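 further: thallium influx rate constant from kinetic fluorescence after stimulation buffer; on the % scale 0 is the no-effect control and ±100 the full control effect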
#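 Kinetic fluorescence (2 min after stimulation buffer) measures Tl+ influx through KCNH2 3.1 expressed by viral transduction in U2OS cells; the rate constant is normalized against DMSO controls serving as positive and negative references.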
# pAkt inh: HTS Assay for Inhibitors of Akt Phophorylation: Primary Screen. Neuro2A IGF-stimulated pAkt S473 HTRF, 20 min; active compounds read low. activity change, % for hits at 50 µM. actives 0.32% (n = 360,000); in the data active means activity change below about -80%; inconclusive means mostly about -51% to -80%; further: on the % scale 0 is the no-effect control and ±100 the full control effect
#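 Single-point screen (50 µM final compound) in Neuro2A cells stimulated 20 min with 6 nM IGF at 37 deg C. After lysis, Ser473-phosphorylated Akt read by HTRF (ex 330 nm, em 615/665 nm) as the 665/615 ratio.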
# The depositor's hits bear a star; i = inactive; ? = inconclusive; . = no result given; [ ] = another dose, or the depositor's remark.
SMILES,gsp antagonist,GRP78 ERSR act,gsp ag,KCNH2 WT inh,KCNH2 3.1 block,pAkt inh
Cn1cnnc1Sc1ccc(CN2CCOc3ccc(C4=CCCCC4)cc3C2)o1,.,-5.0%,.,.,.,.
Cc1ccc(C(=O)C2=C(O)C(=O)N(c3ncccn3)C2c2ccccc2F)o1 (stereo not given),-7.3%,-4.3%,2.82µM*,-6.7,-19.7,.
CC(C)Oc1ccc(S(=O)(=O)N2CCOCC2)cc1NC(=O)CCCSc1ccccc1,-6.6%,-3.3%,-21.6%,-0.6,-72.2*,i
COc1ccc(N(CC(=O)N2CCN(Cc3ccc4c(c3)OCO4)CC2)S(=O)(=O)c2ccc(F)cc2)cc1,-6.2%,0.3%,7.2%,-44.0,-86.1*,i
COc1ccc(CNCC(O)(c2ccccc2)c2ccc(F)cc2)cc1 (stereo not given),-3.1%,-1.3%,-1.6%,11.4,-75.2*,i
CC(NC(=O)c1ccco1)c1nnc2n1CCN(Cc1ccc(N3CCCC3)cc1)CC2 (stereo not given),.,-6.3%,.,.,.,.
COCCn1c(=O)[nH]c2cc(C(=O)N3CCN(c4cc(C)ccc4C)CC3)ccc2c1=O,?,-5.6%,31.3%[15.4 µM],-2.6,-80.4*,i
CCCCCc1cc(=O)oc2c(C(CCN3CCCCC3)c3ccc(OC)cc3)c(OC)cc(OC)c12 (stereo not given),-1.5%,-5.2%,.,?,?,i
CS(=O)(=O)N(CCc1ccccc1)CC(=O)Nc1ccc2c(c1)OCO2,-15.4%,-1.9%,3.7%,-2.1,-2.3,-104.7%*
CS(=O)(=O)c1ccc2nc(NC(=O)c3ccccc3)sc2c1,-10.8%,-7.0%,-0.8%[15.4 µM],2.3,-4.3,i
O=C(Nc1ccccc1)c1cc2c(=O)c3ccccc3oc2nc1C(F)(F)F,14.5%,-2.8%,?,0.1,-20.2,-94.2%*
COc1ccc(C(=O)CC(=O)c2ccc(C(C)(C)C)cc2)cc1,0.7%,-2.2%,.,4.6,-7.7,i
COc1ccc(CNC(=O)C2CCCN2c2nc(C)c3ccccc3n2)cc1 (stereo not given),.,-2.7%,.,.,.,.
Cc1ncc2c(c1CNC(=O)c1ccc3c(c1)OCO3)CCN(C(=O)c1csc3c1CCCC3)C2,.,-2.8%,.,.,.,.
CC(C)c1nnc(NC(=O)CC(C)c2ccccc2)s1 (stereo not given),15.7%,5.2%,4.0%[15.4 µM],-13.9,-13.5,i
Cc1ccc(N2C(=O)c3cccc4c([N+](=O)[O-])ccc(c34)C2=O)c2cccnc12,-6.1%,-5.9%,-0.4%,-28.5,-98.2*,i
Cc1cc(-c2ccnc(-n3ncc(C(=O)NCC4COCCO4)c3C3CC3)n2)c(C)s1 (stereo not given),.,5.5%,.,.,.,.
CCOC(=O)Cn1c(=O)c(-c2cc(Br)ccc2N)nc2ccccc21,10.2%,9.3%,4.0%,-241.8*,-39.5,i
CCn1c(-c2cc(-c3cccc(OC)c3)nc3ccccc23)n[nH]c1=S,-14.5%,-4.3%,23.0%,2.0,-78.3*,i
O=C(CCN1C(=O)/C(=C/c2ccccc2)SC1=S)NNC(=O)c1ccncc1,39.8µM*,-0.2%,-30.8%,-2.8,4.7,i
CC(NC(=O)c1ccco1)C(=O)O (stereo not given),7.9%,-2.3%,5.1%,-4.7,-116.0*,i
CN(C)c1ccc(/C=C/c2cc3ccccc3cn2)cc1,.,-2.8%,.,.,.,.
COc1cc(/C=C(/C#N)c2ccc(F)cc2)ccc1OCc1ccc(C(=O)O)o1,39.8µM*,9.2%,5.8%,3.7,-19.4,i
COc1cc(-n2c(C)nc3cc(C(=O)N4CCOCC4)ccc32)cc(OC)c1OC,1.2%[15.4 µM],-4.0%,7.8%,4.1,7.2,-113.7%*
COc1ccc(C2(C(=O)NCC3Cc4cccc(-c5nc(C)cnc5C)c4O3)CCCC2)cc1 (stereo not given),.,-6.8%,.,.,.,.
SMILES,gsp antagonist,GRP78 ERSR act,gsp ag,KCNH2 WT inh,KCNH2 3.1 block,pAkt inh
CCn1c(SCC(=O)N2CCCC2)nc2c1c(=O)n(C)c(=O)n2C,15.3%,-4.9%,8.91µM*,-2.4,0.3,i
COc1ccc(CN2CCC(C(=O)c3cccc(Cl)c3)CC2)cc1,1.6%,-1.3%,-7.7%,?,-107.6*,i
CN1CCc2c(sc3nc(SCC(=O)N4CCOCC4)nc(N)c23)C1,3.4%,-6.4%,?,-3.2,12.9,-104.0%*
Cc1cccc(Cn2c(C)nc3ccc([N+](=O)[O-])cc3c2=O)c1,-4.3%,-0.5%,-18.3%,9.2,15.1,i
COc1cccc(O)c1CN1CCC2(CC1)c1ccccc1[C@@H](NC(=O)c1ccsc1)[C@@H]2OC,.,-4.5%,.,.,.,.
Cc1ccccc1-c1nc2ccccc2[nH]1,-1.8%,1.4%,27.0%,-5.9,0.4,-123.6%*
O=C(CSc1nnc(Cc2ccccc2)n1-c1cccc(Cl)c1)N1CCOCC1,4.0%,-2.7%,-41.4%,-7.6,0.4,-131.8%*
CCN1CCN(C(=O)CCCCCn2c(=O)[nH]c3cc(C(=O)OC)ccc3c2=O)CC1,-4.0%,-4.8%,?,-7.7,4.8,i
COc1ccc(S(=O)(=O)N(C)CC(=O)N2CCCCCC2)cc1,-0.8%,0.7%,-9.1%[15.4 µM],-17.9,7.5,i
CC(C)(C)n1ncc2c(=O)n(Cc3ccc(Cl)c(OC(F)(F)F)c3)cnc21,.,-2.3%,.,.,.,.
Cc1cc(O)c2c(O)c3c(O)cccc3cc2c1,.,-1.8%,.,.,.,.
COC(=O)c1ccccc1-c1cc(C)cc2c1OC(CNC(=O)C1CCCO1)C2 (stereo not given),.,6.9%,.,.,.,.
C/C=C/c1ccc(OCC(O)CN(C)Cc2ccc(SC)cc2)c(OC)c1 (stereo not given),9.6%,-0.6%,4.6%,?,-112.3*,i
COCCNCCOc1ccc(C)cc1[N+](=O)[O-],50.1µM*,-4.2%,-5.4%,i,-3.6,i
CCNS(=O)(=O)c1ccc(Br)c(OC)c1,-7.0%,-3.8%,-2.6%,-29.3,-92.8*,i
Cc1ccc(S(=O)(=O)N2CCN(C)CC2)c(C)c1N(C)S(=O)(=O)c1ccc(Cl)cc1,-7.2%,-5.1%,?,-4.4,-94.3*,i
CCc1ccc2nc(SCC(=O)Nc3ccccc3N3CCOCC3)c(C#N)cc2c1,-8.0%,1.1%,1.0%[15.4 µM],1.0,12.6,i
Cc1cccc(OCCCc2c(C)n[nH]c2C)c1,-9.3%,-0.3%,18.0%,-2.6,-75.0*,.
